Settings in all cases: mRNA level, 48 h; actives raise or lower the signal
Read-out in assay [1]: Tumor necrosis factor receptor superfamily member 6 (Homo sapiens) (UniProt P25445)
As to the kind of experiment: LTEA_HepaRG_FAS: Life Technologies and Expression Analysis (LTEA) Assay for Fas cell surface death receptor (FAS) using HepaRG (AID 2283447). In outline:
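FAS transcript level was measured by TaqMan qRT-PCR against three housekeeping genes after 48 h chemical exposure. Cells were HepaRG, 0.5% DMSO vehicle, with a top concentration of 100 uM and half-log dilutions over eight points, in duplicate.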

Read-out in assay [2]: Fatty acid synthase (Homo sapiens) (UniProt P49327)
As to the kind of experiment: LTEA_HepaRG_FASN: Life Technologies and Expression Analysis (LTEA) Assay for Fatty Acid Synthase (FASN) using HepaRG (AID 2283448). In outline: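 Differentiated HepaRG cells in serum-free induction medium exposed 48 h in duplicate to eight half-log concentrations, top 100 uM, 0.5% DMSO. FASN mRNA by qRT-PCR normalised to ACTB, GAPDH, POLR2A; bidirectional fit versus DMSO.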

Read-out in assay [3]: Cyclin D2 (CCND2), CCND2 (gene 894)
As to the kind of experiment: LTEA_HepaRG_CCND2: Life Technologies and Expression Analysis (LTEA) Assay for Cyclin D2 (CCND2) using HepaRG (AID 2283449). Summed up:
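Read-out is CCND2 mRNA level measured by qRT-PCR in human HepaRG liver cells and normalised to three housekeeping genes. Chemicals were applied for 48 h at up to 100 uM, with gain or loss fitted relative to 0.5% DMSO.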

Read-out in assay [4]: Cyclin Dependent Kinase Inhibitor 1A (CDKN1A), CDKN1A (gene 1026)
The assay can be described thus: LTEA_HepaRG_CDKN1A: Life Technologies and Expression Analysis (LTEA) Assay for Cyclin Dependent Kinase Inhibitor 1A (CDKN1A) using HepaRG (AID 2283450). Summed up:
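Cryopreserved HepaRG cells were plated and cultured 48 h, then switched to serum-free induction medium. Chemicals (eight half-log concentrations, top 100 uM, 0.5% DMSO) were applied for 48 h. Lysates underwent qRT-PCR for CDKN1A with housekeeping normalization.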

Read-out in assay [5]: Cyclin D1 (CCND1), CCND1 (gene 595)
As to the kind of experiment: LTEA_HepaRG_CCND1: Life Technologies and Expression Analysis (LTEA) Assay for Cyclin D1 (CCND1) using HepaRG (AID 2283451). In outline:
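Human liver HepaRG line; 48 h dosing, 8 conc. ≤100 uM, 0.5% DMSO; TaqMan qRT-PCR mRNA, 3 housekeeping genes; bidirectional curve fit vs DMSO.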

Read-out in assay [6]: flavin-containing dimethylaniline monooxygenases 3 (FMO3), FMO3 (gene 2328)
As to the kind of experiment: LTEA_HepaRG_FMO3: Life Technologies and Expression Analysis (LTEA) Assay for flavin-containing dimethylaniline monooxygenases 3 (FMO3) using HepaRG (AID 2283453). Summed up:
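Differentiated HepaRG cells in serum-free induction medium, exposed 48 h in duplicate to 8 half-log concentrations up to 100 uM in 0.5% DMSO. FMO3 mRNA by qRT-PCR, normalized to ACTB, GAPDH, POLR2A; bidirectional fit vs DMSO.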

Read-out in assay [7]: Cytochrome P450 (CYP1A1), CYP1A1 (gene 1543)
As to the kind of experiment: LTEA_HepaRG_CYP1A1: Life Technologies and Expression Analysis (LTEA) Assay for Cytochrome P450 (CYP1A1) using HepaRG (AID 2283454). In outline: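 Induction of CYP1A1 mRNA in a human hepatic cell line was measured 48 h after dosing, with 1 mM phenobarbital as induction positive control and 0.5% DMSO vehicle as baseline for bidirectional curve fitting.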

Read-out in assay [8]: CFLAR gene, CFLAR (gene 8837)
The assay can be described thus: LTEA_HepaRG_CFLAR: Life Technologies and Expression Analysis (LTEA) Assay for CFLAR gene using HepaRG (AID 2283455). In outline: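 HepaRG, 48 h exposure, 8-pt conc-response (100 uM top, half-log), 0.5% DMSO vehicle, duplicates. CFLAR expression by qRT-PCR; ACTB/GAPDH/POLR2A normalization; gain or loss fit vs DMSO baseline.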

Read-out in assay [9]: Forkhead box O1 (FOXO1), FOXO1 (gene 2308)
The assay can be described thus: LTEA_HepaRG_FOXO1: Life Technologies and Expression Analysis (LTEA) Assay for Forkhead box O1 (FOXO1) using HepaRG (AID 2283456). Summed up:
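Readout is FOXO1 transcript level by multiplexed qRT-PCR against three housekeeping genes, curve-fitted in both directions relative to 0.5% DMSO vehicle. Human HepaRG cultures received chemicals for 48 h, up to 100 uM in half-log steps.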

Read-out in assay [10]: growth arrest and DNA damage 45 (GADD45A), GADD45A (gene 1647)
As to the kind of experiment: LTEA_HepaRG_GADD45A: Life Technologies and Expression Analysis (LTEA) Assay for growth arrest and DNA damage 45 (GADD45A) using HepaRG (AID 2283458). Summed up:
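Differentiated HepaRG cells exposed 48 h in serum-free induction medium to 8 concentrations, top 100 uM in half-log steps, 0.5% DMSO. GADD45A mRNA quantified by qRT-PCR, normalized to ACTB, GAPDH and POLR2A; bidirectional fit versus DMSO.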

Read-out in assay [11]: catalase (CAT), CAT (gene 847)
The assay can be described thus: LTEA_HepaRG_CAT: Life Technologies and Expression Analysis (LTEA) Assay for catalase (CAT) using HepaRG (AID 2283452). In outline:
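Expression of CAT was quantified by TaqMan qRT-PCR with ACTB/GAPDH/POLR2A normalization after 48 h chemical exposure of HepaRG. Eight-point half-log series, top 100 uM, in 0.5% DMSO; gain or loss fitted against vehicle.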

Active and inactive are the calls of the source. Rule for the calls: active = hit-call score of the fitted dose curve at least 0.9, where 1 is the maximum; inactive = score below 0.9.

One may read the AC50 as the concentration at which the activity in the assay is half-maximal.

Fatty acid synthase (Homo sapiens), sequence (P49327 whole entry, looked up): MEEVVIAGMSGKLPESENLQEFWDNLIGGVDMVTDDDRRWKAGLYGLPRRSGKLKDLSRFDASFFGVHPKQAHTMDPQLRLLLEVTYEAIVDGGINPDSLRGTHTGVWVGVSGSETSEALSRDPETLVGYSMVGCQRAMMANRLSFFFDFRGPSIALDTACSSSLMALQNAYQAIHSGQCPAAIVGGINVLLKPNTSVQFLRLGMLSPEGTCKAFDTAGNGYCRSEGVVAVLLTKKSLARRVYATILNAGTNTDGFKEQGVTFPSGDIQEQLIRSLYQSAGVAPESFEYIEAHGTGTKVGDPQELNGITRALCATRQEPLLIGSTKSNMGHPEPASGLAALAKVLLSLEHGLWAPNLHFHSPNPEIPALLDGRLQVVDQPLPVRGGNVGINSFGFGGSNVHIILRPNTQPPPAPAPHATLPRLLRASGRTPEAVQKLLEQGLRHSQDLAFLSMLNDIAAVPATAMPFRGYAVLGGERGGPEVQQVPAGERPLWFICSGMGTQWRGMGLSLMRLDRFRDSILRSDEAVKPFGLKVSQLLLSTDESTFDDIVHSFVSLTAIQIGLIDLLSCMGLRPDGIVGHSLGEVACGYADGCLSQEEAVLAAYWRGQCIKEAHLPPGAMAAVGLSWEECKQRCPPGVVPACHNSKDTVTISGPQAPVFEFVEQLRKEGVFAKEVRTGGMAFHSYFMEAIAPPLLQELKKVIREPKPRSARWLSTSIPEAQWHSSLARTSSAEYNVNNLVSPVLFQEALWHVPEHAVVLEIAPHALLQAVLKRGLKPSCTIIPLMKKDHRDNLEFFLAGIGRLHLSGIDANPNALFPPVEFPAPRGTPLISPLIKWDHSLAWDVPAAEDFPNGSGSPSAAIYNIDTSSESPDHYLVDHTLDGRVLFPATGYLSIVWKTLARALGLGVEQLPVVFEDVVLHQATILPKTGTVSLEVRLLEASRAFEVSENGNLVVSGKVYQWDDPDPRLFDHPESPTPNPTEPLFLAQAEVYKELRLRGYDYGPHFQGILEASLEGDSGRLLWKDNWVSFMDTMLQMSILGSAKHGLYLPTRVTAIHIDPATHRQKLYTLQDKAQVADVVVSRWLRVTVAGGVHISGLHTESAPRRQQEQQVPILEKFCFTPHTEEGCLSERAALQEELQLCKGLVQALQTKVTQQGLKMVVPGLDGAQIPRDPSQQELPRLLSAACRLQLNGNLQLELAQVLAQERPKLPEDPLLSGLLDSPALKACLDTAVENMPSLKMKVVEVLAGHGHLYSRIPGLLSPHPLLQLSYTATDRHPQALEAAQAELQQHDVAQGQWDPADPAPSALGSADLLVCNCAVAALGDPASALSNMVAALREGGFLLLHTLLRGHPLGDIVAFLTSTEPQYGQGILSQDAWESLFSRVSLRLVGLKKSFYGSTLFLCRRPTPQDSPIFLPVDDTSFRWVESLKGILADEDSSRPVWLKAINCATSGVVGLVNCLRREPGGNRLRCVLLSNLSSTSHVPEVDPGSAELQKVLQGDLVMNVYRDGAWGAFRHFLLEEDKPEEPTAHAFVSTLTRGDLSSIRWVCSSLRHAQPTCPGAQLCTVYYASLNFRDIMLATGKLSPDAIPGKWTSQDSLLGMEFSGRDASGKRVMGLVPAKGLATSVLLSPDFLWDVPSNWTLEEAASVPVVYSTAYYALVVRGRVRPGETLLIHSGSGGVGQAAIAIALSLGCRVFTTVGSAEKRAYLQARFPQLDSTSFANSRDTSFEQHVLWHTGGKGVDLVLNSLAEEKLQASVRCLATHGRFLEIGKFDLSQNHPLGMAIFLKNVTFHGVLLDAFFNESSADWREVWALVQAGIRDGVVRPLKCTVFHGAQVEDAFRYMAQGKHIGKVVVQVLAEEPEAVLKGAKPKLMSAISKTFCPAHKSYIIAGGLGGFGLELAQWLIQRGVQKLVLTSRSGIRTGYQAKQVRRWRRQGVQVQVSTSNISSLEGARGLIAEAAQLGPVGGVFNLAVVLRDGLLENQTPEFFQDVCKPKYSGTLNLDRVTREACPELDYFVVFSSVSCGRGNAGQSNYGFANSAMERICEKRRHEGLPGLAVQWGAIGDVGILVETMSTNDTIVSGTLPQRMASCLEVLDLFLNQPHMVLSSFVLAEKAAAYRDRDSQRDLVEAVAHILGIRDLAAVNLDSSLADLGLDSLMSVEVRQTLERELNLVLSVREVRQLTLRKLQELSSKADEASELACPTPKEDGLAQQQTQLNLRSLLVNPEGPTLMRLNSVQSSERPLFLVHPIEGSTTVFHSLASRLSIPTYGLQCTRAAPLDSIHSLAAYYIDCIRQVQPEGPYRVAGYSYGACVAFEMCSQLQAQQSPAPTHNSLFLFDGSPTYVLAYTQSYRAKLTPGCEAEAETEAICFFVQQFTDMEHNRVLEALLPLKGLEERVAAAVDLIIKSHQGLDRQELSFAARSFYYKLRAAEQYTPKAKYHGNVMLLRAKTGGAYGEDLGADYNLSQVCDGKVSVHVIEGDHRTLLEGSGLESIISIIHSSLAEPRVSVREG

`O=C(O)C1C(C(=O)O)C2(Cl)C(Cl)=C(Cl)C1(Cl)C2(Cl)Cl` (configuration not stated): the result in assay [1], in assay [2], in assay [3], in assay [4], in assay [5] and in [6] was inactive. Also, the result in assay [7], in assay [8], in assay [9] and in assay [10] was inactive.

Turning to `CCCCN(CCCC)N=O`, the compound was classed as inactive in assay [1], in assay [2], in assay [3], in assay [4], in assay [5] and in assay [6]. The compound was classed as inactive in assay [7], in assay [8], in assay [9] and in [10].

For `CSC(C)(C)C=NO`, the compound was classed as inactive in [1], in [2], in [4], in [5], in assay [6] and in assay [7]. In addition, the compound was called inactive in assay [8], in [9] and in [10].

`c1cc2c3c(cccc3c1)CC2`: the compound was called inactive in assay [1], in [2], in assay [3], in assay [5], in [6] and in [8]. The call in [9] and in [10] was inactive. Moreover, the AC50 is 0.387 µM (active) in assay [4] and 72.4 µM (active) in [7].

In the case of `CCC1(c2ccccc2)C(=O)N=C(O)NC1=O` (configuration not stated), the outcome in assay [1], in assay [2], in [3], in assay [4], in assay [5] and in assay [6] was inactive. Further, the call in assay [8], in assay [9] and in assay [10] was inactive. In addition, in [7], the AC50 is 64.3 µM (active).

Take `CCOC(=O)c1ccccc1C(=O)OCC`: the compound was called inactive in assay [1], in assay [2], in assay [3], in assay [4], in assay [5] and in assay [6]. Also, the compound was classed as inactive in [8], in assay [9] and in assay [10]. In [7], the AC50 is 74 µM (active).

Take `CN(C)C(=O)Cl`: the outcome in assay [1], in assay [2], in assay [3], in [4], in assay [5] and in [6] was inactive. The call in assay [8] and in assay [10] was inactive. Also, in [7], the AC50 is 50 µM (active).

For `Cc1ccc([N+](=O)[O-])cc1C`, the call in assay [1], in assay [2], in assay [3], in assay [4], in assay [5] and in assay [6] was inactive. Besides, the outcome in assay [8], in assay [9] and in assay [10] was inactive. Further, the half-maximal activity concentration (AC50) in assay [7] is 68.1 µM (active).

Turning to `CCCCCCCc1ccc(O)cc1`, the outcome in [1], in [2], in assay [4], in assay [5], in assay [6] and in [7] was inactive. Besides, the result in assay [8], in [9] and in assay [10] was inactive.

In the case of `O=[N+]([O-])c1ccccc1`, the call in assay [2], in assay [3], in assay [4], in [5], in assay [6] and in assay [8] was inactive. In addition, the compound was classed as inactive in [9] and in [10]. In addition, the AC50 in assay [7] was 50 µM (active).

`CC(C)(C)OOC(C)(C)C`: the result in assay [1], in assay [2], in assay [3], in [4], in assay [5] and in [6] was inactive. Also, the compound was called inactive in assay [7], in [8], in assay [9] and in assay [10].

Turning to `OCC1CO1` (configuration not stated), the outcome in assay [1], in [2], in assay [3], in assay [4], in [5] and in assay [6] was inactive. Also, the outcome in assay [7], in [8], in assay [9] and in [10] was inactive.

Turning to `CCCCc1ccccc1`, the compound was called inactive in assay [1], in [2], in assay [3], in [4], in [5] and in [6]. For the same compound, the result in assay [8], in assay [9] and in assay [10] was inactive. Besides, the AC50 in assay [7] is 75.6 µM (active).

Consider `ClC1=C(Cl)C2(Cl)C3C(Cl)C(Cl)CC3C1(Cl)C2(Cl)Cl` (configuration not stated), for which the compound was classed as inactive in [1], in assay [2], in [3], in assay [4], in assay [5] and in assay [6]. Also, the compound was called inactive in [8], in [9] and in assay [10]. For the same compound, in [7], the AC50 was 33.4 µM (active).

As to `O=C(O)C(Cl)Cl`, the call in assay [1], in [2], in [3], in [4], in [5] and in assay [11] was inactive. The compound was classed as inactive in assay [6], in assay [7], in assay [8], in [9] and in assay [10].

Source of the values: PubChem BioAssay (EPA / NIEHS).
